Article PMC7862700, “An all-to-all approach to the identification of sequence-specific readers for epigenetic DNA modifications on cytosine”

Tests used:
Assay in all cases: DAPPL (digital affinity profiling via proximity ligation, sequencing); 10 mM Tris-HCl pH 7.5, 50 mM NaCl, 1 mM DTT, 4% glycerol, room temperature, 30 min; GST-TFs on glutathione beads, 16-mer random dsDNA library, 0.1% formaldehyde crosslink after washing; high values mean tight binding
FLI1 = target: T1, FLI1 (Homo sapiens, UniProt Q01543 1-452); settings: protein: recombinant; tags: N-terminal GST; dsDNA, one strand shown
T1 sequence: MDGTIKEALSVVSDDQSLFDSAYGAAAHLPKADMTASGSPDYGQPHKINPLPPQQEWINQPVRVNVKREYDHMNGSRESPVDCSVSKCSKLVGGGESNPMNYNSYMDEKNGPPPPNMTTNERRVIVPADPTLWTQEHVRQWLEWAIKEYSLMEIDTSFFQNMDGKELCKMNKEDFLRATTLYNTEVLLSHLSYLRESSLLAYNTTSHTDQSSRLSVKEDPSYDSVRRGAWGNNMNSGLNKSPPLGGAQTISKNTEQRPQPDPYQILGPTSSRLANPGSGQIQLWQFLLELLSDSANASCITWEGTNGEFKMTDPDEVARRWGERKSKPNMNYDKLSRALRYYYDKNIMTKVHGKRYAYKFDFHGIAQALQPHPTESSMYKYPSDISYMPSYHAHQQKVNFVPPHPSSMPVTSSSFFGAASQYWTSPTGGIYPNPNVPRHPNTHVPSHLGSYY
Summary of the method: (§1)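 Human transcription factors fused to GST were expressed in yeast, captured on glutathione beads, given DNA barcodes and pooled with a GST-only negative control. Pools were incubated with 200 nmole of a 16-mer random double-stranded DNA library in Tris/NaCl/DTT/glycerol buffer at room temperature for 30 min. They were then washed, crosslinked with 0.1% formaldehyde, proximity-ligated (BsaI/T4 ligase, 1 h, 37 °C), PCR-amplified and sequenced on an Illumina NextSeq500. Binding signal is each 6-mer's read frequency for a factor divided by its frequency for the GST control.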

ELK1 = target: T2, ELK1 (Homo sapiens, UniProt P19419 1-428); settings: protein: recombinant; tags: N-terminal GST; dsDNA, one strand shown
T2 sequence: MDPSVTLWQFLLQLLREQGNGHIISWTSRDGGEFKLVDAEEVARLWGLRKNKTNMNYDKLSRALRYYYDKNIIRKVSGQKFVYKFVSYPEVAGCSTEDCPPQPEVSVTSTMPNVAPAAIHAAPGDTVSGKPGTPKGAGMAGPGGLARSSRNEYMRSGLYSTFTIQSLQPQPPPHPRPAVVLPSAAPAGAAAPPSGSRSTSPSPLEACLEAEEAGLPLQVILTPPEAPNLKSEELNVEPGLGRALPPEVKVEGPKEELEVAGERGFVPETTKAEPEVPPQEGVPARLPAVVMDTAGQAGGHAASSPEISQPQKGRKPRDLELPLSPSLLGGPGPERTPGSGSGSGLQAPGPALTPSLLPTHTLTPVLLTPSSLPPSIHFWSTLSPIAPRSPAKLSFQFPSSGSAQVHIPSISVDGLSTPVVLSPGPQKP
Summary of the method: as §1

GABPA = target: T3, GABPA (Homo sapiens, UniProt Q06546 1-454); settings: protein: recombinant; tags: N-terminal GST; dsDNA, one strand shown
T3 sequence: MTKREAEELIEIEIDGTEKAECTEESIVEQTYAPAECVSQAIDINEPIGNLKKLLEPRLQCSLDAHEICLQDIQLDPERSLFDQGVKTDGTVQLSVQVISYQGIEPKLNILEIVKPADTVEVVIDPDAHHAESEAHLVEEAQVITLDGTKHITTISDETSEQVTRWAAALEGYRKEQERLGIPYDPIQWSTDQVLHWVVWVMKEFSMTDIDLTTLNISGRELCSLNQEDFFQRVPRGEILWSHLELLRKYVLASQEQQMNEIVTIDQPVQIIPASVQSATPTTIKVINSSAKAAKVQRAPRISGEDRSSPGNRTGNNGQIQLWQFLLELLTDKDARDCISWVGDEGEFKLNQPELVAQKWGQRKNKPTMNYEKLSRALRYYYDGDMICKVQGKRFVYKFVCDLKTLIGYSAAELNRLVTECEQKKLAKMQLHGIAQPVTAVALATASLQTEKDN
Summary of the method: as §1

ERG = target: T4, ERG (Homo sapiens, UniProt P11308 1-479); settings: protein: recombinant; tags: N-terminal GST; dsDNA, one strand shown
T4 sequence: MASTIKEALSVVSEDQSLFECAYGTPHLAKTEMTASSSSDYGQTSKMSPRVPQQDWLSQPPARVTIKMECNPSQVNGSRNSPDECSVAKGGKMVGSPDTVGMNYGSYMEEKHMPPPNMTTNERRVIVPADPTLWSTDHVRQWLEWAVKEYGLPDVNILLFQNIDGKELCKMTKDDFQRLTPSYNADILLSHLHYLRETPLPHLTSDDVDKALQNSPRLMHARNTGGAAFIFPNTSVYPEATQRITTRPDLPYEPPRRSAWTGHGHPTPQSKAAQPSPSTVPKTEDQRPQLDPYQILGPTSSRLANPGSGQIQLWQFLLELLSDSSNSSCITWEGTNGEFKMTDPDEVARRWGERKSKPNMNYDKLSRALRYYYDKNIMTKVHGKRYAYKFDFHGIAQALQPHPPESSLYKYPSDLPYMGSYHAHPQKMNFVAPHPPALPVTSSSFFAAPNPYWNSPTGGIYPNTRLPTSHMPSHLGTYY
Summary of the method: as §1

ELF1 = ELF1 (Homo sapiens, UniProt P32519 1-619); settings: protein: recombinant; tags: N-terminal GST; dsDNA, one strand shown
Summary of the method: as §1

EHF = target: T5, EHF (Homo sapiens, UniProt Q9NZC4 1-300); settings: protein: recombinant; tags: N-terminal GST; dsDNA, one strand shown
T5 sequence: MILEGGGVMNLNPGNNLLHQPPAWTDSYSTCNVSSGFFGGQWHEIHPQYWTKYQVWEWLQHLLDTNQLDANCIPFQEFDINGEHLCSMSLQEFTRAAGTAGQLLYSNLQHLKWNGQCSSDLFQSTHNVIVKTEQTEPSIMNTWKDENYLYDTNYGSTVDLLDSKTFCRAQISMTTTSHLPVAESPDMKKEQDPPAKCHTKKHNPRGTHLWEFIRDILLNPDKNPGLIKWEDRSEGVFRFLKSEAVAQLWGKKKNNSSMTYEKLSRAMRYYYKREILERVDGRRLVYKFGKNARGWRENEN
Summary of the method: as §1

SPI1 = SPI1 (Homo sapiens, UniProt P17947 1-270); settings: protein: recombinant; tags: N-terminal GST; dsDNA, one strand shown
Summary of the method: as §1

SPIB = SPIB (Homo sapiens, UniProt Q01892 1-262); settings: protein: recombinant; tags: N-terminal GST; dsDNA, one strand shown
Summary of the method: as §1

ELK3 = target: T6, ELK3 (Homo sapiens, UniProt P41970 1-407); settings: protein: recombinant; tags: N-terminal GST; dsDNA, one strand shown
T6 sequence: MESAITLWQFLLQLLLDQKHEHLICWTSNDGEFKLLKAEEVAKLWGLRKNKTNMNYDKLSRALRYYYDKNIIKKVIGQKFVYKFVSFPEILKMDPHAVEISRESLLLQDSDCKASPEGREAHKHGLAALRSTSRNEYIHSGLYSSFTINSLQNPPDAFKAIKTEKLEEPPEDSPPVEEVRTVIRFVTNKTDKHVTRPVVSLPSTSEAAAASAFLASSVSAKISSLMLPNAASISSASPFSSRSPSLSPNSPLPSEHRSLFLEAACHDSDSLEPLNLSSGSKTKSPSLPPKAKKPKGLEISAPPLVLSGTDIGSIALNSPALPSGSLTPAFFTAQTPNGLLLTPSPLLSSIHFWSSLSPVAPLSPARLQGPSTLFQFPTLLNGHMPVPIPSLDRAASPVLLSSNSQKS
Summary of the method: as §1

FEV = target: T7, FEV (Homo sapiens, UniProt Q99581 1-238); settings: protein: recombinant; tags: N-terminal GST; dsDNA, one strand shown
T7 sequence: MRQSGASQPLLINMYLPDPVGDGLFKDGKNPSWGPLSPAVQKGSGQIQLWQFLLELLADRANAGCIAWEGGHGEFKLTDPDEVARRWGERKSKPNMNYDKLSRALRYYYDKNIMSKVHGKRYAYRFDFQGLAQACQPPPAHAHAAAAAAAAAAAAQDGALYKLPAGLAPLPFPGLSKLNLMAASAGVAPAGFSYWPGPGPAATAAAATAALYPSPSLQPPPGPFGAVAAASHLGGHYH
Summary of the method: as §1

ETV5 = ETV5 (Homo sapiens, UniProt P41161 1-510); settings: protein: recombinant; tags: N-terminal GST; dsDNA, one strand shown
Summary of the method: as §1

HSF1 = HSF1 (Homo sapiens, UniProt Q00613 1-529); settings: protein: recombinant; tags: N-terminal GST; chain copies: 3; dsDNA, one strand shown
Summary of the method: as §1

SPIC = target: T8, SPIC (Homo sapiens, UniProt Q8N5J4 1-248); settings: protein: recombinant; tags: N-terminal GST; dsDNA, one strand shown
T8 sequence: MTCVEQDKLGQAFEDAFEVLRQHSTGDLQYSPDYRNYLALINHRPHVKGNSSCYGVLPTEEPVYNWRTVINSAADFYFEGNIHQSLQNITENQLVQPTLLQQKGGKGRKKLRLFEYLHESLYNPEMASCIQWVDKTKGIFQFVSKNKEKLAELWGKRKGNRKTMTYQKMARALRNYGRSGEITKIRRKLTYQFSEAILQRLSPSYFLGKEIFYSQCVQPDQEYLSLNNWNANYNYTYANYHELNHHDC
Summary of the method: as §1

ELF4 = ELF4 (Homo sapiens, UniProt Q99607 1-663); settings: protein: recombinant; tags: N-terminal GST; dsDNA, one strand shown
Summary of the method: as §1

ELK4 = target: T9, ELK4 (Homo sapiens, UniProt P28324-2 1-405); settings: protein: recombinant; tags: N-terminal GST; dsDNA, one strand shown
T9 sequence: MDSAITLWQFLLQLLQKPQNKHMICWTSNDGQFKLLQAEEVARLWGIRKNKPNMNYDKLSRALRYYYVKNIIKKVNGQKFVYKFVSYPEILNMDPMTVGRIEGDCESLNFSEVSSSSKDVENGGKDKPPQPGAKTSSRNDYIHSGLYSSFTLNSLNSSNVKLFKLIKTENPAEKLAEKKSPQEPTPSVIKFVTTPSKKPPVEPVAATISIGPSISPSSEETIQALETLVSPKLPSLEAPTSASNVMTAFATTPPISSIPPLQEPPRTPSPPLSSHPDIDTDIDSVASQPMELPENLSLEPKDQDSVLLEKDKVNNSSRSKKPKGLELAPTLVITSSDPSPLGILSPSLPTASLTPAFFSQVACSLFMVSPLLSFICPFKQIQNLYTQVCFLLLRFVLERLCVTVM
Summary of the method: as §1

ETV2 = target: T10, ETV2 (Homo sapiens, UniProt O00321 1-342); settings: protein: recombinant; tags: N-terminal GST; dsDNA, one strand shown
T10 sequence: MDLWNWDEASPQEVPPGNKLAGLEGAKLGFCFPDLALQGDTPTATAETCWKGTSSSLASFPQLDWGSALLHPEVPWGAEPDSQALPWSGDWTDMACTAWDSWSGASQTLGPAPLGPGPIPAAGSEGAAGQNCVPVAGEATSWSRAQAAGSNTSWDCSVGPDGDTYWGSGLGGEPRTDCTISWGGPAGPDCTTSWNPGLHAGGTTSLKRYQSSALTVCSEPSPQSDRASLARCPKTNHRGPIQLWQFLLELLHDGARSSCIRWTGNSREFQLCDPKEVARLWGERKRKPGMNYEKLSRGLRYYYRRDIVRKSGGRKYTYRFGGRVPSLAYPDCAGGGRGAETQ
Summary of the method: as §1

ELF3 = target: T11, ELF3 (Homo sapiens, UniProt P78545 1-371); settings: protein: recombinant; tags: N-terminal GST; dsDNA, one strand shown
T11 sequence: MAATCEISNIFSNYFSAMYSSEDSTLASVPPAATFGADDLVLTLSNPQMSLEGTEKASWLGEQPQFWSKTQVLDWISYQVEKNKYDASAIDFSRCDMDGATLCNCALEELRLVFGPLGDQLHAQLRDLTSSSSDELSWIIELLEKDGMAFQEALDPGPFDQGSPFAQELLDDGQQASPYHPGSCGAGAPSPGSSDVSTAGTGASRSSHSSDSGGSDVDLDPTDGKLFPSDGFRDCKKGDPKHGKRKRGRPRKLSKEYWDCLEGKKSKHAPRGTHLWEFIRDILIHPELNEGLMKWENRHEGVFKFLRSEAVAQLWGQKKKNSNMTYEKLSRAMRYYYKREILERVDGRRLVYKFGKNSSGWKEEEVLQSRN
Summary of the method: as §1

CRX = CRX (Homo sapiens, UniProt O43186 1-299); settings: protein: recombinant; tags: N-terminal GST; dsDNA, one strand shown
Summary of the method: as §1

ETV1 = ETV1 (Homo sapiens, UniProt P50549 1-477); settings: protein: recombinant; tags: N-terminal GST; dsDNA, one strand shown
Summary of the method: as §1

Sequence of ELF1 (P32519 whole entry): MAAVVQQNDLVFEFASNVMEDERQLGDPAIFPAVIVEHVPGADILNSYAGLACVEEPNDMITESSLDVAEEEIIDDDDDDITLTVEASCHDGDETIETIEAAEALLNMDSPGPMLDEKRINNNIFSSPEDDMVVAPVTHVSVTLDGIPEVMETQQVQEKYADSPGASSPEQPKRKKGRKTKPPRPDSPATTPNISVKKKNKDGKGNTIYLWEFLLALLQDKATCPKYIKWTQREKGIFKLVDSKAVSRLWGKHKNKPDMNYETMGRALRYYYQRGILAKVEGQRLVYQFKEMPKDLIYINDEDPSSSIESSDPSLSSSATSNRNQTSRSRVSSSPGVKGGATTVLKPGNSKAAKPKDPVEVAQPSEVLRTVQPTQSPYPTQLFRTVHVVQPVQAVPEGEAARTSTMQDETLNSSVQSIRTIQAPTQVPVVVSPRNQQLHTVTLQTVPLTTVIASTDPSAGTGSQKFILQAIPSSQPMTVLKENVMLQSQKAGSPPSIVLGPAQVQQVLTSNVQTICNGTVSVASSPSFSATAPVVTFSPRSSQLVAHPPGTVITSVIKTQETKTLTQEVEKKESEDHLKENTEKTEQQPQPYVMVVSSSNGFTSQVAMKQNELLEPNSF
Sequence of HSF1 (Q00613 whole entry): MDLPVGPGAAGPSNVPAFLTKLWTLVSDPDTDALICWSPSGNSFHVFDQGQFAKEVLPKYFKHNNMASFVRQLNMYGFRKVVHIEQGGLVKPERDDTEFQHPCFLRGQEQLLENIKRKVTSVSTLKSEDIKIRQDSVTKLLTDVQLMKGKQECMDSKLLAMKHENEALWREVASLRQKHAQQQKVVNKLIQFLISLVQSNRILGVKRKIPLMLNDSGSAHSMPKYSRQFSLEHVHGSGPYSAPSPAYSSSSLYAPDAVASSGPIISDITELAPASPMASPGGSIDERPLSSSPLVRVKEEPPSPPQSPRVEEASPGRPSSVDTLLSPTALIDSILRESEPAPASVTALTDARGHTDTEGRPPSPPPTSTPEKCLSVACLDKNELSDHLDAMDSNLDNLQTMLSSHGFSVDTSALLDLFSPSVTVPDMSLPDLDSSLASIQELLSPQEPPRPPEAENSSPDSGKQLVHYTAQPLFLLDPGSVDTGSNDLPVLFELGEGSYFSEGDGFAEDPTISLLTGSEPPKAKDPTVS
Sequence of ETV5 (P41161 whole entry): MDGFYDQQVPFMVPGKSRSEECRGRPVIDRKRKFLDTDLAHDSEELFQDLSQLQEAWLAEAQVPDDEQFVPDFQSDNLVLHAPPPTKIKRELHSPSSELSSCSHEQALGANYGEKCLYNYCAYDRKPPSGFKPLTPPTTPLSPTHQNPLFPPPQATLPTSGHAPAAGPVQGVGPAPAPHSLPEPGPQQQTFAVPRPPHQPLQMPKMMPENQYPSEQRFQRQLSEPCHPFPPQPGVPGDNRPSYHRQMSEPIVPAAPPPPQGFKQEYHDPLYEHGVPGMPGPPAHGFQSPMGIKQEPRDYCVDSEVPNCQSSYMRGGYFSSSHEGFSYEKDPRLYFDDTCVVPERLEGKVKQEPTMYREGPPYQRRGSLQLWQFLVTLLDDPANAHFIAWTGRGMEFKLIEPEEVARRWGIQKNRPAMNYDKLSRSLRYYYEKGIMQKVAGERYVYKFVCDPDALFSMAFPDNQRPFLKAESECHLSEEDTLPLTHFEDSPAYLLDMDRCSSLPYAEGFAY
Sequence of ELF4 (Q99607 whole entry): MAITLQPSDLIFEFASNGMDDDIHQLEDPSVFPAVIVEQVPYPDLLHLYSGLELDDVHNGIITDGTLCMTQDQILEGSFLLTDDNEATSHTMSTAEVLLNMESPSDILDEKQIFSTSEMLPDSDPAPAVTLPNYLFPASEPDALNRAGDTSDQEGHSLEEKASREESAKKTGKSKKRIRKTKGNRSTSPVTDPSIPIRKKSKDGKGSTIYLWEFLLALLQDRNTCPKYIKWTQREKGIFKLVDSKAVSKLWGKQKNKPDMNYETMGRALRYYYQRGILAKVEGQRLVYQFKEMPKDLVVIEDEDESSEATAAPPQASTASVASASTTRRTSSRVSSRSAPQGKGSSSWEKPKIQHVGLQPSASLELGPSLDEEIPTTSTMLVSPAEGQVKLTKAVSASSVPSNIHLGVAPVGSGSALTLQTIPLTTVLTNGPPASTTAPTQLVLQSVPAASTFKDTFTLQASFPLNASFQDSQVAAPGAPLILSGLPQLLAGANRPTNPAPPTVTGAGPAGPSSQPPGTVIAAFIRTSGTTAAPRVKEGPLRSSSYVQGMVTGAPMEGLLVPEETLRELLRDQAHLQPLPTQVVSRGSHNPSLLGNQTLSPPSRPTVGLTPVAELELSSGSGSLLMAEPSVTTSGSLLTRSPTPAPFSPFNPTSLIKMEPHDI
Sequence of ETV1 (P50549 whole entry): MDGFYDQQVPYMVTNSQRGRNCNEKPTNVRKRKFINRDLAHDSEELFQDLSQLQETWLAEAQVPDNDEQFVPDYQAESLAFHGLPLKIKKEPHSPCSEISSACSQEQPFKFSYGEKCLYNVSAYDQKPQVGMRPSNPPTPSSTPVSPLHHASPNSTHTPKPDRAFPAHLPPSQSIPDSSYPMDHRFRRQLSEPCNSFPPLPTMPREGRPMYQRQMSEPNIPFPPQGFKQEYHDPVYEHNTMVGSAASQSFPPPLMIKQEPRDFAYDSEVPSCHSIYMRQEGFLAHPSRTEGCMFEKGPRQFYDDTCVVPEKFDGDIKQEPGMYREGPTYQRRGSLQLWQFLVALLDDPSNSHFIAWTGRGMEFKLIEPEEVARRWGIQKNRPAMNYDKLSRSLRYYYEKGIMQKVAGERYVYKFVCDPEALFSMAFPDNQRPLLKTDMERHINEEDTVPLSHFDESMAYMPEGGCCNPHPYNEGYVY
Sequence of SPIB (Q01892 whole entry): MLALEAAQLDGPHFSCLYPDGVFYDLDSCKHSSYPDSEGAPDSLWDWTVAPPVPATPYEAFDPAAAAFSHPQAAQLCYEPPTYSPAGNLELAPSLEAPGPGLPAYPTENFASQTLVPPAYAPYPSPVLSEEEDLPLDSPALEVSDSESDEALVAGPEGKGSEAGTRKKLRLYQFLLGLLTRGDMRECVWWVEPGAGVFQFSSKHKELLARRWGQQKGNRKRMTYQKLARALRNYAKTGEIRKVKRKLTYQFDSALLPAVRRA
Sequence of CRX (O43186 whole entry): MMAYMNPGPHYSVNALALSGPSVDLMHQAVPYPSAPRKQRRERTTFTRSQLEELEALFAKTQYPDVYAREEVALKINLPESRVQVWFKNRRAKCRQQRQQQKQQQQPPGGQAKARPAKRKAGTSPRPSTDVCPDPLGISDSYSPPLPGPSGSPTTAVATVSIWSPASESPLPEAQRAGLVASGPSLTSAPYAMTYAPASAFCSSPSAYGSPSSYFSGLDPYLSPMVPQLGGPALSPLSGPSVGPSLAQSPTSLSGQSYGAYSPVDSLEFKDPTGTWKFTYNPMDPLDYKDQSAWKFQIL

## CGTTCG
FLI1
  binding signal: 1.15 fold enrichment (6-mer frequency, TF over GST control)
ELK1
  binding signal: 1.14 fold enrichment (6-mer frequency, TF over GST control)
GABPA
  binding signal: 1.23 fold enrichment (6-mer frequency, TF over GST control)
ERG
  binding signal: 1.17 fold enrichment (6-mer frequency, TF over GST control)
ELF1
  binding signal: 1.22 fold enrichment (6-mer frequency, TF over GST control)
EHF
  binding signal: 1.25 fold enrichment (6-mer frequency, TF over GST control)
SPI1
  binding signal: 1.1 fold enrichment (6-mer frequency, TF over GST control)
SPIB
  binding signal: 1.14 fold enrichment (6-mer frequency, TF over GST control)
ELK3
  binding signal: 1.24 fold enrichment (6-mer frequency, TF over GST control)
FEV
  binding signal: 1.1 fold enrichment (6-mer frequency, TF over GST control)
ETV5
  binding signal: 1.2 fold enrichment (6-mer frequency, TF over GST control)
HSF1
  binding signal: 1.43 fold enrichment (6-mer frequency, TF over GST control)
SPIC
  binding signal: 1.16 fold enrichment (6-mer frequency, TF over GST control)
ELF4
  binding signal: 1.32 fold enrichment (6-mer frequency, TF over GST control)
ELK4
  binding signal: 1.22 fold enrichment (6-mer frequency, TF over GST control)
ETV2
  binding signal: 1.44 fold enrichment (6-mer frequency, TF over GST control)
ELF3
  binding signal: 1.08 fold enrichment (6-mer frequency, TF over GST control)
CRX
  binding signal: 1.04 fold enrichment (6-mer frequency, TF over GST control)
ETV1
  binding signal: 1.19 fold enrichment (6-mer frequency, TF over GST control)
